We go through seven molecules from PubChem BioAssay (NCATS).

Assay [1] has as its target Lysosomal acid glucosylceramidase (Homo sapiens) (UniProt P04062). Put plainly: Glucocerebrosidase-p2 (AID 348; in the data active = potency below about 10 µM; also: potency is read from the fitted curve at half-maximal effect). The settings on record: purified GBA, blue fluorogenic substrate, 40 min. Put shortly:
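Normal human glucocerebrosidase (0.2 nM) with blue fluorogenic substrate (80 uM final) in citrate/phosphate pH 5.9 with 10mM sodium taurocholate, 0.01% tween-20; 40 min RT, NaOH/glycine stop; fluorescence Ex 365/Em 440; AC50 from a titration from 0.6 nM upwards.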

The nature of assay [2]: AP1 Signaling Pathway (AID 357; active = well fitted curve in either direction with a large enough effect, not every such curve was filed as active;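 also: ME-180 reporter cells stimulated with EGF at its EC50 level; % is scaled to controls: 0 for no effect and ±100 for the full control effect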). The settings on record: ME-180 AP-1-bla reporter, EGF-induced, beta-lactamase ratio, 5 h; at 7.69 µM (top of the series) unless noted. The gist of the method:
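A ratiometric CCF4 readout (405 nm excitation; 460 and 530 nm emission) quantified AP-1-driven beta-lactamase in ME-180 cells after 5 h with compound and EC50 EGF; AC50 values were derived for activators and inhibitors.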

For assay [3], the target named is Cytochrome P450 1A2 (Homo sapiens) (UniProt P05177). Put plainly: p450-cyp1a2 (AID 410). Also: potency is read from the fitted curve at half-maximal effect.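 As to activity change, negative = inhibition: -100% = full effect of reference inhibitor.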 The following applies: recombinant CYP1A2, luciferin-ME demethylation, luminescence; series mostly up to 57 µM. The gist of the method: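 Luminescent demethylation readout: Luciferin-ME (100uM, equal to Km) turned over by 20nM CYP1A2 for 60 min at room temperature after NADPH regeneration addition, following 10 min compound preincubation. Normalization used 57 uM furafylline as full inhibition.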
Cytochrome P450 1A2 (Homo sapiens), sequence (P05177 whole entry, looked up): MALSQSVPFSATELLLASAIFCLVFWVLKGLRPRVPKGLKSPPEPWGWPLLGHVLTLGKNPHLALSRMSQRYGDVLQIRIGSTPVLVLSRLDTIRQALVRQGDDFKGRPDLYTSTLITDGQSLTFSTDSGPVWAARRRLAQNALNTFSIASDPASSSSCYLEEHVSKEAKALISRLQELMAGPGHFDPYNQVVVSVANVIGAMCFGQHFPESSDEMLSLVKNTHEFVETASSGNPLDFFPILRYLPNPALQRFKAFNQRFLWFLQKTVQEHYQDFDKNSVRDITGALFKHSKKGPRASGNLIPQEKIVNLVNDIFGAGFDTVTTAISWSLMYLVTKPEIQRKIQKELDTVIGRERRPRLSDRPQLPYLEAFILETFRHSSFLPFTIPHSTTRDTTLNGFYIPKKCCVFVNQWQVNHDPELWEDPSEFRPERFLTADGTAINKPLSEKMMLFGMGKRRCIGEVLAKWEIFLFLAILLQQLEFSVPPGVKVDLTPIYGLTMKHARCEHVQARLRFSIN

The nature of assay [4]: NFAT Signaling Pathway (AID 444; active = well fitted curve in either direction with a large enough effect, not every such curve was filed as active;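 also: carbachol stimulus at about its EC50 of 1 µM final; % is scaled to controls: 0 for no effect and ±100 for the full control effect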). The settings on record: Jurkat NFAT-bla M1, carbachol, beta-lactamase ratio, 5 h; at 7.69 µM (top of the series) unless noted. Put shortly:
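Read-out: CCF4 FRET ratio (460 nm/530 nm) after 1 h RT dye loading, used for %activity and AC50 from titration series. Cells: Jurkat NFAT-β-lactamase/M1 line, treated with compound plus 1 uM carbachol for 5 h, 37 °C.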

The nature of assay [5]: Stat Signaling Pathway (AID 446; active = well fitted curve in either direction with a large enough effect, not every such curve was filed as active;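 also: ME-180 cervical cancer cells given 40 pM IL-6 alongside compound; SIE-controlled beta-lactamase reporter measured as 460/530 nm FRET emission ratio; % is scaled to controls: 0 for no effect and ±100 for the full control effect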). The following applies: ME-180 SIE beta-lactamase reporter, IL-6 stimulated, 5 h; at 7.69 µM (top of the series) unless noted. The gist of the method:
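Compound effects on IL-6-induced STAT reporter activity were measured in ME-180 cells. After overnight culture, cells were co-treated with 40 pM IL-6 for 5 hrs before beta-lactamase substrate loading at room temperature.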

Assay [6] addresses Glucocorticoid receptor (Homo sapiens) (UniProt P04150). Put plainly: GR-EFC Redistribution (AID 451). Also: potency is read from the fitted curve at half-maximal effect. The settings on record: CHO-K1 GR-EFC translocation, beta-gal luminescence, 2 h. The gist of the method: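 Translocation of GR-ED fusion to nuclear EA restores b-gal, read by luminescence after 1 h room-temperature detection. Engineered CHO-K1 biosensor cells, 1,000/well, exposed 2 h at 37 C to titrations up to 46 uM final.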

The target of assay [7] is Mitogen-activated protein kinase 10 (Mus musculus) (UniProt Q61831). As to the kind of experiment: JNK3 AlphaScreen Assay (AID 530; active = well fitted curve in either direction with a large enough effect, not every such curve was filed as active;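 also: kinase came from lysate of stimulated human HepG2 cells; signal reports phosphorylation of biotinylated GST-cJun 1-79 at Ser73 with 10 µM ATP; % is scaled to controls: 0 for no effect and ±100 for the full control effect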). The settings on record: JNK3 lysate, c-Jun phosphorylation; series mostly up to 57.1 µM. Put shortly: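 qHTS titrations with 15 min compound pre-incubation before adding ATP (10 uM final). Read-out: AlphaScreen of Ser73-phosphorylated biotin-GST-cJun using HepG2 lysate JNK3 activated by IL-1β and TNFα.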
(In general: Alpha assays give light when donor and acceptor beads are brought close together.)

For assay [8], the target named is 3',5'-cyclic-AMP phosphodiesterase 4B (Homo sapiens) (UniProt Q07343). As to the kind of experiment: qHTS Assay for Inhibitors of PDE-IV (AID 607; active = well fitted activation curve with a large enough effect in the main read-out, with a control signal flat, not every such curve was filed as active; also: % of control where 0% means no effect). The settings on record: HEK293 ACTOne CNG channel cells, membrane potential fluorescence; series mostly up to 22.9 µM. Put shortly: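 ACTOne HEK293 cells carry a modified cAMP-gated CNG channel and express endogenous PDE4; plated 1000 cells/well, compounds up to 22.9 uM final. Membrane-potential dye fluorescence (ex 535/em 590) was read; parental cells received 10 uM forskolin + 100 uM RO 20-1724.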
3',5'-cyclic-AMP phosphodiesterase 4B (Homo sapiens), sequence (Q07343 whole entry, looked up): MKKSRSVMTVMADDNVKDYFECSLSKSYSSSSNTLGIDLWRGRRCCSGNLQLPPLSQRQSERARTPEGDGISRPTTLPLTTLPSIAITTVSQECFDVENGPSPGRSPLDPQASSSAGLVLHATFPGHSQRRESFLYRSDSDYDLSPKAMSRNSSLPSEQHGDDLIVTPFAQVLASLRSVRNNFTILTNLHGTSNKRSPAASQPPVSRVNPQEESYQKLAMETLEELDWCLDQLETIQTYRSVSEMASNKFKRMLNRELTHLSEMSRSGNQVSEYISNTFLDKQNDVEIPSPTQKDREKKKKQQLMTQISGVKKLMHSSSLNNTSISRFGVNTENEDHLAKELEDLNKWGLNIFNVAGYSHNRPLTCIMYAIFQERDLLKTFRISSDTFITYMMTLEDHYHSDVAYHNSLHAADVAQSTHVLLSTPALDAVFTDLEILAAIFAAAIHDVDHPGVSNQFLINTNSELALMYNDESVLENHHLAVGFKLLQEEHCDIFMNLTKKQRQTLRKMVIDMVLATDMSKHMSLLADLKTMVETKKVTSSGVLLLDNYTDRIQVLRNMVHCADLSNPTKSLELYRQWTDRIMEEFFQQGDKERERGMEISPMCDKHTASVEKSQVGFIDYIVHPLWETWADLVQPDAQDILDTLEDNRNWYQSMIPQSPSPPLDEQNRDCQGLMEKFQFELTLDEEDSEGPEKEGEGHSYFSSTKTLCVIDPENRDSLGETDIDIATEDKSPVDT
On the technique in general: Quantitative high-throughput screening tests each substance at several concentrations.

Assay [9] has as its target Cytochrome P450 3A4 (Homo sapiens) (UniProt P08684). As to the kind of experiment: qHTS Assay for Activators of Cytochrome P450 3A4 (AID 885; active = well fitted curve in the direction sought with a large enough effect; an effect the other way counts as inactive or inconclusive; also: nearly all actives have a fitted effect of over 65% in size). The following applies: recombinant CYP3A4, Luciferin-PPXE luminescence, 60 min; series mostly up to 57.1 µM. Put shortly: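 CYP3A4 activity: Luciferin-PPXE O-dealkylation, 25uM substrate, 200mM KPO4, RT throughout. Read-out is luciferase luminescence; higher values reflect activation.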

The nature of assay [10]: qHTS Assay for Lipid Storage Modulators (AID 1519). The following applies: Drosophila S3 cells, BODIPY lipid droplet/cell ratio, laser cytometry, cells loaded with oleic acid; for activity change, negative = inhibition: at 57.5 µM (top of the series). The gist of the method:
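Cells seeded at 5,000 per well were treated with compounds over a concentration series and loaded with oleic acid (400 uM, as added). Lipid droplet fluorescence (488 nm excitation, 500-530 nm channel) was read by laser-scanning cytometry and normalized to 20 uM Triacsin C.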

Assay [11] addresses Glucocorticoid receptor (Homo sapiens) (UniProt P04150). As to the kind of experiment: GR-GFP Redistribution (AID 450;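 active = compounds whose dose series gives a full or clear partial fitted curve of increased nuclear translocation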; also: potency is read from the fitted curve at half-maximal effect). The settings on record: U2OS GR-GFP nuclear translocation, laser cytometry, 2 h.
Assay [12] can be described thus: qHTS Assay for Identification of Small Molecule Agonists for Hypoxia Response Element Signaling Pathway (AID 914; active = well fitted activation curve with a large enough effect in the signal ratio, with a control signal flat, not every such curve was filed as active; the % refers to the signal ratio; also: potency is read from the fitted curve at half-maximal effect; as to activation: % of control where 0% means no effect). The following applies: ME-180 (cervical carcinoma) HRE-bla reporter, beta-lactamase ratio, CoCl2, 17 h; activation: stronger effect = higher value. Put shortly:
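Compounds in a titration series were added to ME-180 reporter cells alongside an EC50 level of CoCl2. After 17 hours, beta-lactamase activity was read as the 460nm/530nm emission ratio of CCF4, giving AC50 values.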

Assay [13] can be described thus: Confirmation and Secondary Assay for Modulators of Hemoglobin Beta Chain Splicing at IVS2 654 locus (AID 910; active = well fitted curve in the direction sought with a large enough effect; an effect the other way counts as inactive or inconclusive;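 also: HeLa cells stably carrying EGFP split by mutant beta-globin IVS2-654 intron; per-well total GFP intensity by laser scanning cytometry after 2-day treatment; % of control where 0% means no effect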). The settings on record: HeLa EGFP-654 splicing reporter, GFP fluorescence, 48 h; series mostly up to 38.3 µM. Put shortly: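 Readout: per-well total peak green fluorescence (488 nm ex, 500–520 nm em) from objects 5–250 µm, reflecting correct splicing of an EGFP-654 reporter. Compounds were applied for 2 days at 37 °C to overnight-plated HeLa EGFP-654 cells; controls were DMSO and 500 nM IVS2-654 PNA.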

A short description of assay [14]: Confirmation and Secondary Assay for Modulators of Hemoglobin Beta Chain Splicing at IVS2 705 locus (AID 930; active = well fitted curve in the direction sought with a large enough effect; an effect the other way counts as inactive or inconclusive;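 also: HeLa cells stably expressing the EGFP-705 splicing reporter; % of control where 0% means no effect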). The settings on record: HeLa EGFP-705 splicing reporter, GFP fluorescence, 48 h; series mostly up to 38.3 µM. Put shortly: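 Assay measures total GFP intensity per well in HeLa EGFP-705 cells after 2 days with compound; mis-splicing normally truncates EGFP, so fluorescence indicates corrected splicing.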

The target in assay [15] is Ubiquitin carboxyl-terminal hydrolase 1 (Homo sapiens) (UniProt O94782). As to the kind of experiment: Inhibitors of USP1/UAF1: Pilot qHTS (AID 504865; active = well fitted curve in the direction sought with a large enough effect; an effect the other way counts as inactive or inconclusive;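 also: rhodamine fluorescence freed from ubiquitin-rhodamine substrate followed over time; top concentration of the series differs between compounds; % is scaled to controls: 0 for no effect and ±100 for the full control effect; nearly all actives have a fitted effect of over 35% in size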). The following applies: purified USP1/UAF1, Ub-rhodamine cleavage fluorescence; series mostly up to 54.9 µM. Put shortly:
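1nM USP1/UAF1 + cpd, 15 min RT; start w/ Ub-Rho 150nM final; kinetic FL 480/540 nm, 6 reads q60 s. Buffer 50mM HEPES pH 7.8, 0.5mM EDTA, 1mM TCEP, 0.01% Tween-20, 0.1 mg/ml BSA.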

In assay [16] the target is Cytochrome P450 3A4 (Homo sapiens) (UniProt P08684). As to the kind of experiment: qHTS Assay for Inhibitors and Substrates of Cytochrome P450 3A4 (AID 884; active = well fitted curve in the direction sought with a large enough effect; an effect the other way counts as inactive or inconclusive; also: potency is read from the fitted curve at half-maximal effect; nearly all actives have a fitted effect of over 50% in size). The following applies: recombinant CYP3A4, Luciferin-PPXE luminescence; series mostly up to 57.1 µM. Put shortly: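 Luminescent readout of luciferin produced by CYP3A4 (20 nM) dealkylation of Luciferin-PPXE, 25 uM (its KM). NADPH-driven reaction ran 60 min at RT after 10 min compound preincubation; data scaled to 57 uM ketoconazole as 100% inhibition.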
Cytochrome P450 3A4 (Homo sapiens), sequence (P08684 whole entry, looked up): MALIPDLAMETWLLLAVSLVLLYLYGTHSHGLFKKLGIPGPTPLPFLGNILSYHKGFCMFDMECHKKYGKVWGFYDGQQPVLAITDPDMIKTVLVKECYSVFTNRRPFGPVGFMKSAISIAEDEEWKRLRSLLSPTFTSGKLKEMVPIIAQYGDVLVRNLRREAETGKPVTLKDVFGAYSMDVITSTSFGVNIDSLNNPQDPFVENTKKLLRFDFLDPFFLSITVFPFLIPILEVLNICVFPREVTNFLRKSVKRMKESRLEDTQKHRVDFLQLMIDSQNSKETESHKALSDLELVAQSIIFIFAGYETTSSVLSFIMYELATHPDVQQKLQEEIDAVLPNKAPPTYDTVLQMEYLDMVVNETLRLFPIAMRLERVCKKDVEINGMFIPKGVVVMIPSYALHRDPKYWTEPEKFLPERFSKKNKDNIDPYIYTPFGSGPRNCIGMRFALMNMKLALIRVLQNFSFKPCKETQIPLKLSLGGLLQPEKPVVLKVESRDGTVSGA

The target in assay [17] is Cytochrome P450 2C19 (Homo sapiens) (UniProt P33261). Put plainly: qHTS Assay for Inhibitors and Substrates of Cytochrome P450 2C19 (AID 899; active = well fitted curve in the direction sought with a large enough effect; an effect the other way counts as inactive or inconclusive; also: potency is read from the fitted curve at half-maximal effect; nearly all actives have a fitted effect of over 60% in size). The settings on record: recombinant CYP2C19, luciferin-H EGE luminescence; series mostly up to 57.1 µM. The gist of the method: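 5nM enzyme + 10uM Luciferin-H EGE (=KM), 50mM KPO4; cpd pin-transferred, 10 min 37C; NADPH regen, 60 min 37C; stopped w/ luciferin detection reagent, 20 min; luminescence. Normalized to 57uM ketoconazole (AC100).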
Cytochrome P450 2C19 (Homo sapiens), sequence (P33261 whole entry, looked up): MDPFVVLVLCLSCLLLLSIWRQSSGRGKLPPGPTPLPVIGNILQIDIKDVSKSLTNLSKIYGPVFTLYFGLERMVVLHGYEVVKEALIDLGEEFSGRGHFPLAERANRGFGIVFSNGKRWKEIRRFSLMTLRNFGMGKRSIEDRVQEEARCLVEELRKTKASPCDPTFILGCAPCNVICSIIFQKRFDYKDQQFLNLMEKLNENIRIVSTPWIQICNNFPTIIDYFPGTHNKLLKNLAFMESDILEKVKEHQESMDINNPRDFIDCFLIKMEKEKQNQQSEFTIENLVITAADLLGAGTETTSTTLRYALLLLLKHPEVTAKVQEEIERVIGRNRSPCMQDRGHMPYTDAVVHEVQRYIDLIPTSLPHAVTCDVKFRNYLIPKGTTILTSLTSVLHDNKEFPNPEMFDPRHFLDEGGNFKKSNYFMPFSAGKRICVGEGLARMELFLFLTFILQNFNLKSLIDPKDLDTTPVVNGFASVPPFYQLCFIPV

[18] abbreviates: measured here: cell count channel max response.
Setting [19] is: measured here: lipid channel max response.

Molecules are shown by their SMILES. Records with an inconclusive call do not appear. Active and inactive are the calls of the source. Unless noted, calls follow the shape of the full dose curve.

Lysosomal acid glucosylceramidase (Homo sapiens), sequence (P04062 whole entry, looked up): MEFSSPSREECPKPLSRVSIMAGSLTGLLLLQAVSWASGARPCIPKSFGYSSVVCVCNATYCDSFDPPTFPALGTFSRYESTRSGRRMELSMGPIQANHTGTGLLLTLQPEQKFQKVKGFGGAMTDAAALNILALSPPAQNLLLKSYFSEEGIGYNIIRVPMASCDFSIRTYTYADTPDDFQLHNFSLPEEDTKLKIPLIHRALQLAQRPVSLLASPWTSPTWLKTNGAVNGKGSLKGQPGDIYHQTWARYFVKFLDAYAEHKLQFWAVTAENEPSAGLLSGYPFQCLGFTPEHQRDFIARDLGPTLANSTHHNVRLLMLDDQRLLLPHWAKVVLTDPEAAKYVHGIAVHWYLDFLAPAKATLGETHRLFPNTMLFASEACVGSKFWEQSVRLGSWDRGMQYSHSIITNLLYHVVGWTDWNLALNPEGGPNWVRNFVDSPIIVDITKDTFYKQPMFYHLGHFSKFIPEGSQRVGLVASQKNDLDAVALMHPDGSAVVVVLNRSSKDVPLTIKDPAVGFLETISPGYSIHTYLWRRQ
Glucocorticoid receptor (Homo sapiens), sequence (P04150 whole entry, looked up, the tested form may be a part): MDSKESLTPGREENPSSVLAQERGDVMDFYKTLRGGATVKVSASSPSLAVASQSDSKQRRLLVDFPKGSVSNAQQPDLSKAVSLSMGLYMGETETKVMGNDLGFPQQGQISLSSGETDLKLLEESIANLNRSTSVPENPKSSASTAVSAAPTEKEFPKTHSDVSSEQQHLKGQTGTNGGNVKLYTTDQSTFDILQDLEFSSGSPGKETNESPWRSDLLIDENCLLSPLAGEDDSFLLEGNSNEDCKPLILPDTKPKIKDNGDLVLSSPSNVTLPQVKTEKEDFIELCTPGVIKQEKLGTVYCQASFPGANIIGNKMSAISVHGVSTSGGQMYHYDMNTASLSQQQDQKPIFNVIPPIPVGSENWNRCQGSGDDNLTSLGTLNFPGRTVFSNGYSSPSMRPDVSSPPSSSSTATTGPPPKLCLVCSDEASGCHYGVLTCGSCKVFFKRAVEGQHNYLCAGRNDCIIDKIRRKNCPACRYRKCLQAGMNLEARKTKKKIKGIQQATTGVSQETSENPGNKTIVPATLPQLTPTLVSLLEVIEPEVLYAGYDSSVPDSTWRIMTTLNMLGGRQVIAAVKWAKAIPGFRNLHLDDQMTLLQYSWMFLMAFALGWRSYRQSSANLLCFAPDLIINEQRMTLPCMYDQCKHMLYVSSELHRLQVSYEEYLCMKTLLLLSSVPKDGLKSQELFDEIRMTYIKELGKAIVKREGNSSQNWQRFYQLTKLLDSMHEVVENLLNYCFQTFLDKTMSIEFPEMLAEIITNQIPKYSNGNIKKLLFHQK
Ubiquitin carboxyl-terminal hydrolase 1 (Homo sapiens), sequence (O94782 whole entry, looked up): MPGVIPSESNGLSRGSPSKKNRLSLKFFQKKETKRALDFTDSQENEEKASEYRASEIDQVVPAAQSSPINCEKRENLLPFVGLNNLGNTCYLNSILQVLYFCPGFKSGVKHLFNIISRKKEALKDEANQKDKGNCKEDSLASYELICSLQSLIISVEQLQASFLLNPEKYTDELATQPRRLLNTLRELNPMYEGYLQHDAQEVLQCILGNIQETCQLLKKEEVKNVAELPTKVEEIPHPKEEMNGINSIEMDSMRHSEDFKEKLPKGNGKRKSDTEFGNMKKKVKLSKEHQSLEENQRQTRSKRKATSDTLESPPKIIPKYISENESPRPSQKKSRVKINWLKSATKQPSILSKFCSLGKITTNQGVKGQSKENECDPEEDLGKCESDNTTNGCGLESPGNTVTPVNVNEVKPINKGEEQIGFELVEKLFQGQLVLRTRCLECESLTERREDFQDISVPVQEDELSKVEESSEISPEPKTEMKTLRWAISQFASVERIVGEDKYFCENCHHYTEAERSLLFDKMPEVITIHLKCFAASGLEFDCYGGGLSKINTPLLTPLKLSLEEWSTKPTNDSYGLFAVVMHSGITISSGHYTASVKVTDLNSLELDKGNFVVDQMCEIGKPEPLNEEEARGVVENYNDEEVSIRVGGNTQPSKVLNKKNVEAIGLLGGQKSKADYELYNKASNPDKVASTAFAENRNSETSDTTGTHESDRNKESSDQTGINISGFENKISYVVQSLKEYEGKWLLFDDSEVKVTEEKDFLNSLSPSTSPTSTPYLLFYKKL

As for `COc1ccc(NC(=O)N2CCCC3(CCN(C(=O)c4cc(C(F)(F)F)cc(C(F)(F)F)c4)CC3)C2)cc1`, the Potency was > 11.4 µM (inactive) in assay [1] and > 46 µM (inactive) in [6]. The values for the activity change, negative = inhibition in [2], in assay [4] and in assay [10] were -9.5% (inactive), 12.1% (inactive) and 6.29% (inactive), respectively. Moreover, the Potency result in assay [3], in assay [7], in assay [8] and in assay [9] was “inactive” in each case. Further, the activity, negative = inhibition in assay [5] is -15.1% (inactive). Besides, the max response in [10] (setting [18]) is 9.63%; in assay [10] (setting [19]), 18.5%.

Regarding `O=c1c(-c2cccs2)nc2cnc(Oc3cccc(Cl)c3)nc2n1C1CC1`, the Potency is > 11.4 µM (inactive) in assay [1], > 9.22 µM (inactive) in assay [11], > 46 µM (inactive) in assay [6] and 3.16 µM (active) in assay [12]. Besides, the Potency result in [7] is “inactive”. Besides, the activity change, negative = inhibition in assay [10] is -23.5% (inactive). Further, the max response in [10] (setting [18]) is 0.533%; in assay [10] (setting [19]), -23.3%.

With `CN(C)C(=O)c1ccc(-c2nc(NCc3cccnc3)c3ccccc3n2)cc1`, the Potency in assay [1] was > 11.4 µM (inactive); in assay [3], 10 µM (active); in assay [11] it was > 46 µM (inactive); in [6], > 46 µM (inactive); in assay [12], 3.16 µM (active). The results for the activity change, negative = inhibition in [4] and in assay [10] were 9.73% (inactive) and 8.76% (inactive), respectively. Further, the Potency result in assay [7], in [8], in assay [9], in [13] and in assay [15] was “inactive” each time. Besides, in assay [14], the outcome was inactive. Further, the max response in assay [10] (setting [18]) was determined as 17%; in assay [10] (setting [19]), 24.6%.

Regarding `O=C(Nc1ccccc1)N1CCCC2(CCNCC2)C1`, the Potency is > 11.4 µM (inactive) in [1] and > 46 µM (inactive) in assay [6]. In addition, the activity change, negative = inhibition is -6.92% (inactive) in assay [2], 6.49% (inactive) in assay [4] and 3.78% (inactive) in assay [10]. The activity, negative = inhibition in [5] is 4.83% (inactive). Moreover, the Potency result in assay [7], in assay [8] and in [9] was “inactive” throughout. Also, the max response stood at 18% in assay [10] (setting [18]) and 25% in assay [10] (setting [19]).

With `COc1ccccc1CNc1ncnc2ccc(-c3ccc(N(C)C)cc3)cc12`, the Potency in [1] was > 11.4 µM (inactive); in [3], 0.794 µM (active); in [11], > 46 µM (inactive); in assay [6], > 46 µM (inactive); in [16], 2 µM (active). Moreover, in assay [5], the activity, negative = inhibition is -7.61% (inactive). Besides, the Potency entry in [8], in assay [9] and in [13] was “inactive” each time. For the same molecule, the outcome in assay [14] was inactive. In assay [10], the activity change, negative = inhibition is 3.4% (inactive). Moreover, the max response in [10] (setting [18]) was -18%; in assay [10] (setting [19]), -15%.

Take `O=C(c1cnccn1)N1CCC2(CCN(Cc3ccncc3)CC2)CC1`: the Potency was > 11.4 µM (inactive) in assay [1] and > 46 µM (inactive) in [6]. Moreover, the activity change, negative = inhibition is -11.5% (inactive) in assay [2], -19.7% (inactive) in [4] and 3.75% (inactive) in [10]. In addition, in assay [5], the activity, negative = inhibition is -8.42% (inactive). Also, the Potency entry in assay [7] and in assay [8] was “inactive” each time. Moreover, in assay [12], the activation is 2.3% (inactive). The max response in assay [10] (setting [18]) turned out to be 2.59%; in assay [10] (setting [19]), 8.61%.

For the molecule `CN(C)c1ccc(-c2ccc3ncnc(NCc4ccccc4)c3c2)cc1`, the Potency in assay [1] was > 11.4 µM (inactive); in assay [3], 0.501 µM (active); in assay [11] it was > 46 µM (inactive); in assay [6], > 46 µM (inactive); in [16], 2.51 µM (active); in [17], 7.94 µM (active). Also, the activity, negative = inhibition in assay [5] is -1.76% (inactive). The Potency result in assay [8] and in [9] was “inactive” in each case. The molecule was called inactive in [14]. Moreover, in assay [10], the activity change, negative = inhibition is 2.65% (inactive). The max response in [10] (setting [18]) was -18.1%; in [10] (setting [19]), -15.6%.
